Compound activity: PubChem, National Center for Advancing Translational Sciences (NCATS)
HEK293 tox – cytotoxicity counter-screen for GLP-1 receptor inverse agonists | HEK293 cAMP-luciferase reporter cells, luminescence, 24 h | Potency, µM (series often up to 38.3 µM), most hits filed as inhibitors | 410,000 tested, 0.13% active | AID 624418;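 also: loss of luciferase light is scored as toxicity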
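A 23 nL compound transfer followed 12 hours of cell culture at 37 deg C; exposure then lasted 24 hr. Luciferase assay detection reagent was dispensed and plates read for luminescence after a 12 min room-temperature wait.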
RORg inh – blocks mouse ROR gamma transcriptional activity | P51450 | Drosophila S2 Gal4-RORgamma UAS-luciferase reporter, 20 h | Potency, µM (series often up to 53.6 µM), actives largely listed as inhibitors | 310,000 tested, 5.4% active | AID 2551; also: nearly all actives have a fitted effect of over 60% in size
Target sequence (P51450 whole entry, looked up, the tested form may be a part): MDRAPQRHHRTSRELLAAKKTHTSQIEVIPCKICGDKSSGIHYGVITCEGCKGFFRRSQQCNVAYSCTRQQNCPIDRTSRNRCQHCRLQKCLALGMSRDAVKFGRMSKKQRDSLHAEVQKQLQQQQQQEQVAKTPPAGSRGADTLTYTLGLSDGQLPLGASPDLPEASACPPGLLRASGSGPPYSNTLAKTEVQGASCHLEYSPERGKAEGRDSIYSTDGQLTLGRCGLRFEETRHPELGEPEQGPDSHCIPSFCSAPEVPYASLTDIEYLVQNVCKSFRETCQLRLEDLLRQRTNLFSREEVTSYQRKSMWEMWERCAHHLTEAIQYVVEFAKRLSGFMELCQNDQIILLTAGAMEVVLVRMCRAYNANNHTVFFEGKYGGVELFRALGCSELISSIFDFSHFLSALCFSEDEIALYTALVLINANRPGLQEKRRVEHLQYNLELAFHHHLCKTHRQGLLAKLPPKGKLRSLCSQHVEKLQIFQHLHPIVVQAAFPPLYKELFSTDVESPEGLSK
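Luciferase reporter read in Schneider cells carrying Gal4-RORγ (mouse) and UAS-Photinus luciferase; cells given compound 1 h before 700 uM copper sulfate induction, then incubated 20 h at ambient temperature.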
GLP-1R agonist – GLP-1 receptor (human) agonism | P43220 | HEK293 GLP-1R CRE-luciferase, luminescence, 4-6 h; cells express a hypersensitive GLP-1R form | Potency, µM (doses to about 45.6 µM), usual class: activators | 380,000 tested, 0.007% active
VP16 counter – inhibits Gal4-VP16 luciferase reporter, ROR gamma counter-screen | Drosophila S2 Gal4-VP16 UAS-luciferase, luminescence, 20 h | Potency, µM (titrated, usually from 53.6 µM), actives largely listed as inhibitors | 310,000 tested, 3.5% active | AID 2546;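 also: Gal4-VP16 expression switched on by copper sulfate through the metallothionein promoter; nearly all actives have a fitted effect of over 50% in size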
GLP1R inv ag – inverse agonists of human GLP-1 receptor. HEK293 GLP-1R CRE-luciferase, luminescence, 24 h; GLP-1R form is constitutively active. 410,000 tested, 1.6% active. Potency, µM (series often up to 38.3 µM), actives largely listed as inhibitors; also: nearly all actives have a fitted effect of over 55% in size
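Constitutively active GLP-1R drives a cAMP-responsive luciferase in stably transfected HEK293 cells; test compounds are added after overnight (12 h) attachment and left 24 hr, and signal loss in luminescence marks inhibition.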
Hits are given with their value; n = inactive; u = inconclusive; x = no result shown; [ ] = another dose, or the depositor's remark. This is a sample that favours compounds with a hit; in the whole collection about 5.9% have one here. Calls follow the shape of the dose curve; as a rule, active = well fitted curve in the direction sought with a large enough effect; inconclusive = small, poorly fitted or top-dose-only effect, or another doubt; inactive = no such curve, though single readings can be large; an effect the other way counts as inactive or inconclusive.

SMILES	HEK293 tox	RORg inh	GLP-1R agonist	VP16 counter	GLP1R inv ag
Cc1[nH]n(-c2ccccc2)c(=O)c1N=Nc1cccc([N+](=O)[O-])c1	n	n	n	n	n
Cc1cccc(NC(=S)NC2CCCCC2)n1	u	1µM	n	4.5µM	u
COc1cc(NC(=O)Cn2ncc(Cl)c(Cl)c2=O)c(C)cc1[N+](=O)[O-]	n[0.307 µM]	2µM	n	7.1µM	n[0.307 µM]
CC1CCN(C(=O)C2CCN(C(=O)c3ccc(C(C)(C)C)cc3)CC2)CC1	n	n	n	n	u
Cc1cccc(NC(=S)NNC(=O)c2ccccc2Br)c1	n	0.891µM	n	u	n
CC(C)C[C@H](NC(=O)[C@@H]1CCCN1C(=O)[C@H](CO)NC(=O)[C@H](Cc1ccccc1)NC(=O)CNC(=O)[C@@H]1CCCN1C(=O)[C@@H]1CCCN1C(=O)[C@@H](N)CCCN=C(N)N)C(=O)O	x	n	x	n	x
CCc1ccc(/C=C/C(=O)C2C(=O)c3ccccc3C2=O)cc1	n	n	n	u	n
Cc1cccc(Cc2cnc(N3C(=N)SC(C)C3=O)s2)c1 (stereo not drawn)	u	0.355µM	n	1.12µM	u
CC(=O)N(C(C)=O)c1c(C#N)c(C)n(-c2ccccc2)c1C(=O)c1ccccc1	n	n	n	n	5.6µM
O=C(NC(=S)Nc1ccccc1O)c1ccc(Cl)cc1Cl	u	2.51µM	n	7.08µM	u
Cc1ccc(NC(=O)Cn2cc(S(=O)(=O)N3CCCC3)c(S(=O)(=O)N3CCCC3)c2)cc1F	n	x	x	x	n
Cc1ccc(C(=O)NNC(=S)NC(=O)c2ccc(Cl)cc2Cl)cc1	n	n	n	n	u
O=C1C2C3C=CC(CO)(O3)C2C(=O)N1c1ccccc1-c1ccccc1 (stereo not drawn)	u	1.8µM	n	2.2µM	n
COc1ccc(/C=N/NC(=O)c2nc(-c3ccccc3)n(-c3ccccc3)n2)cc1	n	n	n	n	n
O=C1c2ccccc2-c2nnc(-c3ccccc3)cc21	n	8.91µM	n	11.2µM	n
Cc1nn(C)c(C)c1CN(Cc1nc(CCC(C)C)no1)C(C)C	n	7.08µM	n	3.98µM	u
O=C(NNC(=S)NC(=O)c1ccc(Br)cc1)c1ccc([N+](=O)[O-])cc1	n	11µM	n	u	n
CC[C@H](c1ccccc1)c1noc(CCN(CC)CC)n1	x	x	n	x	x
O=C(Nc1ccccc1Cc1ccccc1)c1ccccc1NS(=O)(=O)c1ccc(Cl)s1	u	u	n	12.6µM	u
COCCNc1nnc(SCC(=O)NNC(=O)c2ccccc2)s1	n	n	n	n	n
O=C(O)c1ccc(NC(=O)c2cccc(S(=O)(=O)Nc3ccc(C(=O)O)cc3)c2)cc1	n	n	n	n	n
O=C(CSCc1ccccc1Cl)N1CCN(c2ccc(F)cc2)CC1	n	x	x	x	u
O=c1c2cc(N3CCOCC3)ccc2[nH]c(=S)n1Cc1ccccn1	n	7.9µM	n	u	n
COc1ccccc1Nc1nc(-c2sc(NC(=O)c3ccccc3)nc2C)cs1	n	n	n	n	n
S=C(NCc1ccc2[nH]c3c(c2c1)CCCC3)Nc1ccccc1Cl	n	3.2µM	n	8.9µM	u
SMILES	HEK293 tox	RORg inh	GLP-1R agonist	VP16 counter	GLP1R inv ag
CN(c1cccc(NC(=O)CN(c2cccc(Cl)c2)S(=O)(=O)c2ccc(Cl)cc2)c1)S(C)(=O)=O	n	n	n	n	7.9µM
COC(=O)C1=C[C@@H](C(=O)OC)C2C3=C(C(=O)[C@]2(CC(C)C)NC(=O)c2ccccc2)[C@H](C)n2c(=O)n(C)c(=O)n2[C@@H]3C1 (stereo partly drawn)	x	n	x	n	x
CC(C)(C)OC(=O)N1CCC(c2c(C(=O)NCc3ccc4c(c3)OCO4)cnn2-c2ccccc2Cl)CC1	n	x	x	x	n
Cc1[nH]n(-c2ccccc2)c(=O)c1/C=N/NC(=O)c1cccc([N+](=O)[O-])c1	n	1µM	n	2.51µM	n
Cc1cc(C(=O)Nc2cccc(F)c2)c2c(C)nn(-c3cccc(Cl)c3C)c2n1	n	x	x	x	n
COc1cc2c(cc1OC)C1O[C@](CCCCN3C(=O)c4ccccc4C3=O)(C2)OC2=C1C(=O)OC1(CCCCC1)C2	x	n[10 µM]	x	n[10 µM]	x
CSc1ccccc1N=CC1=C(O)CC(C)(C)CC1=O	u	n	n	n	n
COc1ccc(S(=O)(=O)N(CC(=O)N(C)Cc2ccccc2)c2ccc(Cl)cc2)cc1	n	x	n	x	u
